Compound activity: PubChem, National Center for Advancing Translational Sciences (NCATS)
S2 tox: cell viability loss in ATXN counter-screen; Potency, µM (doses to about 56.7 µM), usual class: cytotoxic; S2 cells (HEK-293 line with an ATXN2-luciferase reporter) viability, CellTiter-Fluor protease fluorescence, 24 h; 0.49% of 400,000 active; further: nearly all actives have a fitted effect of over 40% in size
HepG2 viability: kills HepG2 cells in TGF-b inhibitor counter-screen; HepG2 CAGA-GFP viability, ATP luminescence, 18 h; Potency, µM (series often up to 46.1 µM), most hits filed as cytotoxic; 0.76% of 410,000 active
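HepG2 CAGA-GFP cells (1000/well, DMEM with 1% FBS) received compound, then TGF-beta at 500 pg/mL final, and were incubated 18 hours at 37 degrees C. Viability was read by CellTiter-Glo luminescence. Media-only wells were set as complete cell-killing and DMSO as no toxicity.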
TDP1 cell noCPT: qHTS for Inhibitors of human tyrosyl-DNA phosphodiesterase 1 (TDP1): qHTS in cells in absence of CPT; 15% of 420,000 active; DT40 Tdp1-/- hTDP1 cells, no CPT, ATP luminescence, 48 h; Potency, µM (titrated, usually from 46.2 µM), hits mostly inhibitors; further: nearly all actives have a fitted effect of over 55% in size
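Growth kinetics read by CellTiter-Glo luminescence after ≥48 hr at 37 °C. Cells: DT40 Tdp1-/- stably carrying human TDP1, 400 per well, compound exposure in the absence of CPT (DMSO vehicle).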
ATXN2 expr inh: reduces ATXN2 reporter expression in HEK-293 cells. HEK-293 ATXN2-luciferase reporter, luminescence, 24 h. Potency, µM (doses to about 57 µM), actives largely listed as inhibitors. 0.72% of 360,000 active; further: nearly all actives have a fitted effect of over 55% in size
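qHTS (up to 57 uM final) was run with 24 h compound exposure of reporter cells at 37 °C. Each well was multiplexed: SteadyGlo luminescence measured ATXN2-luciferase expression after a fluorogenic Gly-Phe-AFC viability readout (25 uM final).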
TDP1 cell CPT: growth inhibition of DT40 Tdp1-/-;hTDP1 cells with camptothecin (screen for TDP1 inhibitors); chicken DT40 Tdp1-/-;hTDP1 cells + 20 nM CPT, ATP luminescence, 48 h; Potency, µM (series often up to 46.2 µM), actives largely listed as inhibitors; 12% of 420,000 active; AID 686979; further: nearly all actives have a fitted effect of over 55% in size
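Chicken DT40 Tdp1-/- cells complemented with human TDP1, 400 cells/well, exposed to compounds plus 20 nM camptothecin for at least 48 h at 37 C; viability read as ATP content by CellTiter-Glo luminescence.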
TGFb SMAD3 inh: inhibitors of TGF-b signaling. HepG2 CAGA-GFP TGF-b/SMAD3 reporter, GFP fluorescence, 18 h; TGF-beta stimulated, 500 pg/mL final. 1.2% of 410,000 active. Potency, µM (titrated, usually from 46.1 µM), actives largely listed as inhibitors. AID 588855; further: nearly all actives have a fitted effect of over 65% in size
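HEPG2 CAGA-GFP cells (1000/well, DMEM with 1% FBS) were pre-incubated 2 h at 37 degrees C, given compound by pin tool, then stimulated with TGF-beta at 500 pg/mL final for 18 h before per-cell GFP fluorescence imaging.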
Of the large screens only hits and unclear results are named; the others gave an inactive call. Shown are actives, neighbours in structure and some others; about 17% of the full set was active somewhere. The call rests on the fitted dose curve; in most records, active means well fitted curve in the direction sought with a large enough effect; inconclusive means small, poorly fitted or top-dose-only effect, or another doubt; inactive means no such curve, though single readings can be large; an effect the other way counts as inactive or inconclusive.

O=C(N/N=C/c1ccco1)c1cccc(N2CCCC2=O)c1	none
Cn1c(N)c(C(=O)COC(=O)C2(c3ccccc3F)CCCC2)c(=O)n(C)c1=O	TDP1 cell noCPT inconclusive, TDP1 cell CPT inconclusive
C=CCC[C@@H](Cc1ccc(F)cc1)C(=O)OC[C@@H](Cc1ccccc1)NC(=O)[C@@H](CC=C)CC(=O)N[C@@H](CO)Cc1ccccc1	TDP1 cell noCPT inconclusive, TDP1 cell CPT inconclusive
CC(=O)c1cccc(-c2csc3ncnc(Sc4nnnn4C)c23)c1	S2 tox 7.9µM, ATXN2 expr inh 6.3µM, TGFb SMAD3 inh 6.3µM (no result: TDP1 cell noCPT, TDP1 cell CPT)
CC1(OC(=O)C2CCCC2)C(=O)C=C2C=C(c3ccsc3)N(C3CCCCC3)C=C2C1=O (stereo not given)	TDP1 cell noCPT 20.6µM, TDP1 cell CPT 20.6µM
COc1cc(OC)c(NS(=O)(=O)c2cc3[nH]c(=O)c(=O)[nH]c3cc2C)cc1Cl	none (no result: ATXN2 expr inh)
O=C(COC(=O)c1ccc2c(c1[N+](=O)[O-])C(=O)c1ccccc1C2=O)NC1CC1	S2 tox 28µM, TDP1 cell noCPT inconclusive, TDP1 cell CPT 3.7µM, TGFb SMAD3 inh 18µM
CC(=O)C1C(c2ccc([N+](=O)[O-])cc2)c2c(noc2C)CC1(C)O (stereo not given)	TGFb SMAD3 inh inconclusive
Cc1ccc(C(=O)N(Cc2ccco2)Cc2sccc2C)cc1	TDP1 cell noCPT 23µM, TDP1 cell CPT 21µM, TGFb SMAD3 inh inconclusive (no result: S2 tox, ATXN2 expr inh)
O=c1c2ccccc2n2nnnc2n1-c1ccccc1	none
CC1(OC(=O)C2CCCC2)C(=O)C=C2C=C(c3ccsc3)N(CC3CC3)C=C2C1=O (stereo not given)	TDP1 cell noCPT inconclusive, TGFb SMAD3 inh inconclusive
CCCOC(=O)c1ccc(NC(=O)C(=O)NCCN(CC)CC)cc1	none (no result: ATXN2 expr inh)
COc1ccc(CNCCC2(Cc3ccccc3)CC(C)N(C)CC2C)cc1OC (stereo not given)	S2 tox inconclusive, TDP1 cell noCPT 14.6µM, ATXN2 expr inh inconclusive, TDP1 cell CPT inconclusive
CCN1C(=O)S/C(=C/c2cn(C)c3ccccc23)C1=O	none (no result: ATXN2 expr inh)
CCCCCCN(C(=O)CCCCCN1C(=O)NC(c2ccc([N+](=O)[O-])cc2)C(C(=O)OCc2ccccc2)=C1C)C(C(=O)NCCCC)C1CCCCC1 (stereo not given)	S2 tox inconclusive, TDP1 cell noCPT 5.8µM, TDP1 cell CPT inconclusive
Cc1nc(Cc2nnc(SCC(=O)N3CC(=O)Nc4ccccc43)o2)cs1	none
COc1ccccc1CN1CCCC2(CCN(C(C)=O)CC2)C1	none (no result: S2 tox, HepG2 viability, ATXN2 expr inh, TGFb SMAD3 inh)
O=[N+]([O-])c1ccc(-c2csc(Nc3ccccc3)n2)cc1	TDP1 cell noCPT 12.6µM, TDP1 cell CPT inconclusive (no result: S2 tox, HepG2 viability, ATXN2 expr inh, TGFb SMAD3 inh)
O=C(Cc1c[nH]c2ccccc12)N[C@@H](Cc1c[nH]c2ccccc12)C(=O)O	none
CCOC(=O)C1=C(COC(=O)/C=C/c2ccc(OC)cc2OC)NC(=O)NC1C (stereo not given)	TDP1 cell noCPT 15µM, TDP1 cell CPT inconclusive
O=S1(=O)C[C@@H](N2CCOCC2)[C@H](N2CCOCC2)C1	none
O=C(Nc1ccc(C(F)(F)F)cc1)C1CCCN1S(=O)(=O)c1cccc2cccnc12 (stereo not given)	TDP1 cell noCPT 23µM, TDP1 cell CPT inconclusive, TGFb SMAD3 inh inconclusive
COc1ccc(S(=O)(=O)N(CC(=O)Nc2cccnc2)c2ccc(C)cc2)cc1OC	TGFb SMAD3 inh inconclusive
Cc1ccc(Sc2ccc(CN3CCCCC3)cc2[N+](=O)[O-])cc1	TDP1 cell noCPT inconclusive, TDP1 cell CPT 18µM (no result: ATXN2 expr inh)
O=C1CSC(c2cccc([N+](=O)[O-])c2)N1CCc1ccccc1 (stereo not given)	none
COCCNc1nc(NCc2ccc(NC(C)=O)cc2)c2sc(-c3ccccc3)cc2n1	TDP1 cell noCPT 4.1µM, ATXN2 expr inh 22µM, TDP1 cell CPT 3.3µM, TGFb SMAD3 inh inconclusive (no result: S2 tox)
CCN(CC(=O)Nc1ccc(NC(C)=O)cc1)C(=O)c1cccc(S(=O)(=O)N2c3ccccc3CC2C)c1 (stereo not given)	none
Cc1ccc(Sc2ccc(S(=O)(=O)Nc3ccc(CC(=O)O)cc3)cc2)cc1C	TGFb SMAD3 inh inconclusive
COc1ccc(C2(C#N)CCC(=O)N2c2ccccc2)cc1 (stereo not given)	none
Cc1cccc(C)c1NC(=O)c1nc(S(C)(=O)=O)ncc1N(Cc1ccc(F)cc1)Cc1ccco1	TDP1 cell noCPT inconclusive, TDP1 cell CPT inconclusive
CCc1ccc(C(O)c2ncc(-c3cccc(C(F)(F)F)c3)[nH]2)cc1 (stereo not given)	TDP1 cell noCPT 23.1µM, ATXN2 expr inh inconclusive, TDP1 cell CPT inconclusive, TGFb SMAD3 inh inconclusive
